This is an account of results in PubChem BioAssay AID588674 (Broad Institute, 2011).

What is called inhibition is the relative decrease from the control value, in per cent.

The whole screen tested about 360,000 compounds, of which about 1,800 (0.5%) were called active. What follows is part of a selection rich in actives, with near analogues and random picks from the rest. Unmarked numbers belong to inactive results.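 The calls were made as follows: active = mean inhibition of at least 75% with every replicate also reaching 75%; inconclusive = mean inhibition at least 75% but some replicate below; inactive = mean inhibition below 75%.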

The nature of this assay: Shn3 3'UTR reporter decrease in osteoblasts – cell-based, Clone20 osteoblasts, firefly luciferase, set 2, Schnurri-3 inhibitor project, primary screen (AID 588674).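 Also: 0% = median of neutral control wells and 100% = pilot-screen positive control compound.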 The following applies: Clone20 osteoblast Shn3 3'UTR firefly luciferase, 24 h; at 12.5 µM; stronger effect = higher value.
As to `CCN(CC)c1ccc(/C=N/Nc2nc(C)cc(C)n2)c(O)c1`, the inhibition is 89.4% (active).
`CNC(=O)c1nnn(-c2ccccc2)c1C(=O)NC`: the inhibition is -6.31%.
Consider `CC(CCc1ccccc1)NC(=O)COC(=O)c1ccc(F)cc1` (stereo unspecified), for which the inhibition is -0.45%.
`C/C(CC1CC(C)(C)OC1=O)=N/Nc1nc(-c2ccccc2)cs1` (stereo unspecified): the inhibition is -73.7%.
On to `Cc1noc(C)c1COC(=O)Cn1c(C)nc2ccccc21`, for which the inhibition was 6.2%.
As to `C=CCOc1nc2c(c(=O)n(C)c(=O)n2C)n1Cc1ccc(Cl)cc1Cl`, the inhibition is 86.3% (active).
`CCOC(=O)c1cc(-c2ccccc2C)n(Cc2cc(C)no2)n1`: the inhibition is 4.57%.
For the molecule `COC(=O)CC(CC(=O)OC)n1cccc1`, the inhibition was -11.6%.
Take `Cc1ccc(S(=O)(=O)Nc2ccc3ncccc3c2)cc1`: the inhibition was 86.6% (active).
In the case of `CCn1nc(C(=O)Nc2ccc(N3CCOCC3)cc2)c2ccccc2c1=O`, the inhibition is 5.09%.
In the case of `Cc1cc(C)cc(OCC(=O)Nc2ccc(S(=O)(=O)Nc3ccccn3)cc2)c1`, the inhibition was 6.49%.
`C/C=C(/C)C(=O)O[C@@H]1c2cc3c(c4c2[C@@]2(CO4)C(=O)C(OC)=C(OC)C=C2C[C@@H](C)[C@H]1C)OCO3`: the inhibition is -16.2%.
Turning to `COc1c(C=O)c(CCN(C)C(=O)c2ccc(F)cc2)cc2c1OCO2`, the inhibition is -0.0815%.
In the case of `C=C1C(=O)[C@]23C[C@H]1CCC2[C@@]1(C)C(C[C@@H]3O)[C@](C)(C(=O)O)CC[C@@H]1O` (stereo partly specified), the inhibition is 29.4%.
The value for `CCOC(=O)c1c(C)[nH]c(C)c1S(=O)(=O)NCCCc1ccco1` was 6.75%; that for `CC(=O)N1CCCc2cc(S(=O)(=O)N3CCCC(C(=O)N4CCN(c5cccc(Cl)c5)CC4)C3)ccc21` (stereo unspecified) was 93% (active); that for `O=C(/C=C/c1ccc([N+](=O)[O-])cc1)NCCSCc1ccco1` was -1.26%.
`COc1cc(SC)ccc1C(=O)NNC(=O)C1COc2ccccc2O1` (stereo unspecified): the inhibition was 4.8%.
On to `O=C(COC(=O)C1CC2CCCC(C1)C2=O)NC(=O)c1ccccc1` (stereo unspecified), for which the inhibition is 14.5%.
On to `Cn1c(=O)c2c(nc(NCCNC(=O)c3ccco3)n2Cc2ccccc2F)n(C)c1=O`, for which the inhibition was 12.8%.
`Cc1cc(C)nc(S/C=C/C(=O)c2ccccc2)n1`: the inhibition was 95.6% (active).
Consider `CC1(C(=O)NS(=O)(=O)Cc2cccc(Cl)c2)CCN1C(=O)Cc1ccc(Cl)cc1Cl` (stereo unspecified), for which the inhibition is 18.9%.
Take `O=C(N/N=C/c1ccccc1O)C1CCCC1`: the inhibition is 26.7%.
On to `CC(OC(=O)c1cccnc1Cl)C(=O)NC1CCCCC1` (stereo unspecified), for which the inhibition is -10.8%.
For `Cn1c(=O)c2c(nc(OCc3cccnc3)n2Cc2ccccc2)n(C)c1=O`, the inhibition is 30%.
Take `O=c1c2ccccc2nc2n1C(CSCc1cccc(C(F)(F)F)c1)CS2` (stereo unspecified): the inhibition is 92.5% (active).
`Cc1ccc(S(=O)(=O)N(C)C)cc1NC(=O)C1Cc2ccccc2CN1C(=O)c1ccco1` (stereo unspecified): the inhibition was -2.14%.
Next, `NS(=O)(=O)c1ccc(CNC(=S)NC(=O)c2ccco2)cc1`: 93.5% (active).
As to `CC(=O)Nc1ccc(NC(=O)C(C)OC(=O)C2CC(=O)N(CCc3ccccc3)C2)cc1` (stereo unspecified), the inhibition was -14.3%.
For the molecule `COc1ccccc1NC(=O)C(C)OC(=O)c1ccc(-n2cnnn2)cc1` (stereo unspecified), the inhibition was 1.76%.
As for `O=C1C=C(c2ccnc3cc(Cl)ccc23)C[C@@H](c2ccc3c(c2)OCO3)C1`, the inhibition is 85.5% (active).
Next, `Cc1c(NC(=O)CSc2cccc3cccnc23)c(=O)n(-c2ccccc2)n1C`: 19.9%; `C/C=C(/C)C(=O)OC1Cc2c(ccc3ccc(=O)oc23)OC1(C)C` (stereo unspecified): 17.3%.
Turning to `O=C1C=C(c2cc(C(F)(F)F)cc(C(F)(F)F)c2)C[C@@H](c2ccc3c(c2)OCO3)C1`, the inhibition is 15%.
The value for `COc1ccc(C)cc1-n1nnnc1SCC(=O)c1cc(C)n(Cc2ccco2)c1C` was 3.21%.
In the case of `COc1ccc(-c2cc(C(F)(F)F)n3nc(C(=O)N4CCOCC4)c(Cl)c3n2)cc1`, the inhibition was 6.42%.
Turning to `O=C1CSC(c2ccc(Cl)cc2)N1` (stereo unspecified), the inhibition is -10.9%.
With `O=C(COC(=O)c1ccccc1SCC(=O)N1CCCC1)Nc1ccccc1OC(F)F`, the inhibition was -12.8%.
Take `Cc1ccc(C(=O)CN2C(=O)NC3(CCOc4ccccc43)C2=O)s1` (stereo unspecified): the inhibition is -11.6%.
As to `Cc1cccc(-n2ncc3c(=O)[nH]c(SCC(=O)Nc4cc(C)on4)nc32)c1`, the inhibition was -22.6%.
Take `COc1ccccc1NC(=O)COC(=O)Cc1ccc(S(=O)(=O)N2CCCCC2)s1`: the inhibition was -14.6%.
In the case of `COCc1c(C(=O)N/N=C\c2cccnc2)nnn1-c1nonc1N`, the inhibition is 9.7%.
With `O=C(N/N=C\c1ccc(Br)cc1)c1ccc(Cn2cccn2)o1`, the inhibition is -11.5%.
For `Oc1c(CN2CCN(c3ccc(F)cc3)CC2)cc(Cl)c2cccnc12`, the inhibition is 83.5% (active).
Turning to `COc1ccc(C(=O)NCc2ccc(Cl)cc2)cc1S(=O)(=O)N1CCCC1`, the inhibition is -1.61%.
The value for `COc1ccc(NC(=O)/C(Cl)=C(/Cl)S(=O)Cc2ccc(C)cc2)cn1` (stereo unspecified) was 96.6% (active); that for `COc1ccc(NC(=O)C2Cc3c(-c4ccc5c(c4)OCO5)ccnc3O2)cn1` (stereo unspecified) was 15.8%; that for `C=CCn1c(Oc2ccc(C(=O)OC)cc2)nc2c1c(=O)n(C)c(=O)n2C` was 21%.
For `Cc1cccc2sc(N(CCCN(C)C)C(=O)CCS(=O)(=O)c3ccccc3)nc12`, the inhibition was 70.2%.
As to `COc1cc(C(O)c2nc(-c3cccc(C(=O)O)c3)cs2)ccc1F` (stereo unspecified), the inhibition is -16.5%.
For the molecule `O=C(NCc1cccs1)c1ccc2c(c1)ncn2C1CCCC1`, the inhibition is -25.6%.
For the molecule `O=C(O)c1[nH]c2ccccc2c1C(c1cccc(O)c1)c1c(C(=O)O)[nH]c2ccccc12`, the inhibition was 0.858%.
Take `Cc1cccc(N2CCN(C(c3ccccc3)c3nnnn3CC3CCCO3)CC2)c1C` (stereo unspecified): the inhibition was 20.4%.
`Cc1cc(N)n2nc(-c3ccc(C(C)(C)C)cc3)cc2n1`: the inhibition was -5.54%.
The value for `Cc1ccc(S(=O)(=O)N2C[C@]3(O)C[C@@H]4C(=O)N(c5ccccc5)C(=O)[C@@H]4C[C@]3(OC(=O)NC3CC3)C2)cc1` was 7.81%.
As for `CCn1c(NCCc2ccc(OC)c(OC)c2)nc2c1c(=O)n(C)c(=O)n2C`, the inhibition is 63.1%.
In the case of `CCOC(=O)C(=Cc1ccccc1)C(=O)c1ccccc1`, the inhibition is 40.1%.
For the molecule `O=C(NC1=CC(=O)c2ccccc2C1=O)c1ccccc1`, the inhibition is 93.6% (active).
`COc1ccc(C(N)c2csc(NC(=O)Nc3cccc(C(F)(F)F)c3)n2)cc1` (stereo unspecified): the inhibition was 11.3%.
Next, `Cc1csc(NC(=O)CSc2nc(=O)cc(N)n2-c2ccc(F)cc2)n1`: -11%; `Cc1noc(COc2ccccc2OCc2onc(C)c2Cl)c1Cl`: 9.9%; `O=C(/C=C/Sc1ncn[nH]1)c1ccc(Cl)cc1`: 97.7% (active).
`CCN(CC)CCN(C(=O)c1ccc2c(c1)CCCC2)c1nc2c(OC)cccc2s1`: the inhibition was 18.3%.
For the molecule `CCOc1ccc(-n2c(O)c(/C=N/Nc3nc(C)cc(C)n3)c3ccccc3c2=O)cc1`, the inhibition was 90.6% (active).
Regarding `COc1ccc(-c2csc3ncnc(N4CCN(S(=O)(=O)c5ccccc5C#N)CC4)c23)cc1`, the inhibition was -3.1%.
Turning to `Cc1ccc(C)c(S(=O)(=O)N2CCN(c3ncnc4sccc34)CC2)c1`, the inhibition was 86.3% (active).
Take `Cc1c(CC(=O)NCC(=O)NCC(=O)O)c(=O)oc2cc3oc4c(c3cc12)CCCC4`: the inhibition is -25.9%.
With `COc1cc(NC(=S)N2CCCC(C)C2)cc(OC)c1OC` (stereo unspecified), the inhibition was -25.8%.
On to `COC(=O)Cc1ccc(OC(=O)C2CCN(S(=O)(=O)c3ccc(OC)c(OC)c3)CC2)cc1`, for which the inhibition was -15.3%.
`O=C(CCS(=O)(=O)c1ccccc1)NC1CCCC1`: the inhibition was -23.2%.
With `O=C(O)CSc1nccn1-c1cccc(Cl)c1`, the inhibition is -5.11%.
Regarding `COc1ccc(NC(=O)CN2C(=O)NC(C)(c3ccccc3)C2=O)cn1` (stereo unspecified), the inhibition is -47.7%.
Turning to `C/C(N)=C(/C#N)C(=O)COC(=O)C1CCN(C(=O)c2ccc(Cl)cc2)CC1`, the inhibition was 3.42%.
`O=C(O)C(=Cc1ccc([N+](=O)[O-])cc1)CCc1ccccc1`: the inhibition is -2.04%.
Next, `CC(C)C[C@H]1CNC(=S)N1C[C@H]1CCCN1C[C@H](Cc1ccc(O)cc1)N1C[C@H](Cc2ccc(O)cc2)N(CC2CCCCC2)C1=S`: 9.03%.
The value for `CCOC(=O)c1cnc(-n2nc(C)cc2C)nc1NNc1cc(C)nc(-c2ccccc2)n1` was 92.1% (active).
On to `Cc1ccc(C)c(N2CCN(C(=O)CCCCCn3c(=S)[nH]c4ccc(N5CCOCC5)cc4c3=O)CC2)c1`, for which the inhibition was 87.2% (active).
Turning to `COc1ccc(C(=O)NC2CCCc3c2cnn3-c2cccc(C)c2C)c(OC)n1` (stereo unspecified), the inhibition was 84.1%.
On to `O=C(CSc1ncnc2c1nnn2Cc1ccc(F)cc1)NC1CCCC1`, for which the inhibition is -2.06%.
The value for `Cc1cc(C)c(S(=O)(=O)N2CCCC2CNC(=O)c2ccc3c(c2)OCO3)c(C)c1` (stereo unspecified) was 7.24%; that for `COc1ccccc1-n1c(SCC(=O)Nc2cccc(C(=O)O)c2)nnc1-c1ccccc1O` was -11.2%; that for `CC(/C=C/C1(O)C(C)CC(=O)CC1(C)C)OC1OC(CO)C(O)C(O)C1O` (stereo unspecified) was -14.8%.
Turning to `COc1ccccc1N1CCN(/N=C\C(Br)=C\c2ccccc2)CC1`, the inhibition is 39.8%.
For `CNC(=O)c1cccc2nc3ccccc3nc12`, the inhibition was -0.196%.
For `CCCN(CCC)CCNC(=O)c1cc2c(C)nc3ccccc3c2o1`, the inhibition is 24.7%.
Turning to `CC1CC(NC(=S)N(C)C)CC(C)(C)C1` (stereo unspecified), the inhibition was -11.6%.
Consider `CN(C)CCNC(=O)c1ccc(Cl)c2cc3ccccc3nc12`, for which the inhibition is 94.1% (active).
Consider `CC(C)c1ccc(Cc2nnc(NCCCO)[nH]c2=O)cc1`, for which the inhibition was 7.96%.
On to `CCCCC(=O)NC(c1ccc(OC)c(OC)c1)c1ccc2cccnc2c1O` (stereo unspecified), for which the inhibition is 87.9% (active).
As for `C=CCOc1ccccc1NC(=O)CN1C(=O)CNC1=O`, the inhibition is -14.9%.
Regarding `CC(=O)Nc1ccc(NC(=O)CC2CCCC2)cc1`, the inhibition was -25.4%.
